# In the library only some 1.2% were active in any assay of this set; here they are far more common.
# Efflux pump inh – inhibitors of Candida efflux pumps in yeast, primary screen, S. cerevisiae, Nile Red, multiplex | S. cerevisiae Candida pump triplex | actives 0.44% (n = 330,000) | inhibition, % at 10 µM;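 active means plate passing quality check with inhibition over a set limit, or well fluorescence over plate mean plus 4 SD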;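 further: Nile Red retained in pooled yeast measured as flow cytometry median fluorescence; 0% = buffer negative control and 100% = Enniatin B positive control; higher means more Nile Red kept so more efflux inhibition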
# LRH-1 inv ag – LRH-1 (NR5A2) inverse agonists, primary screen, cell-based, luminescence, HEK293T, StAR-luciferase reporter; Nuclear receptor subfamily 5 group A member 2 (Homo sapiens), O00482; LRH-1 transfected, 24 h; inhibition, % at 3.6 µM; actives 0.13% (n = 360,000); AID 602396, 2012;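 active means inhibition above the mean inhibition of all tested compounds plus 3 SD, cut at about 73% in these data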;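 further: 0% = DMSO wells and 100% = reporter-only cells lacking LRH-1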
# SRC1 inh – SRC1 coactivator transcriptional activity inhibitors, primary screen, cell-based, luminescence; Nuclear receptor coactivator 1 (Homo sapiens), Q15788; HEK293 GAL4-SRC1 luciferase reporter; inhibition, % at 3.6 µM; actives 0.12% (n = 360,000);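 active means inhibition above the campaign mean plus 3 SD, with each screening campaign given its own cutoff, cut at about 60% in these data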;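 further: 0% = DMSO treated cells and 100% = gossypol at 36 µM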
# Target sequence (Q15788 whole entry, looked up, the tested form may be a part): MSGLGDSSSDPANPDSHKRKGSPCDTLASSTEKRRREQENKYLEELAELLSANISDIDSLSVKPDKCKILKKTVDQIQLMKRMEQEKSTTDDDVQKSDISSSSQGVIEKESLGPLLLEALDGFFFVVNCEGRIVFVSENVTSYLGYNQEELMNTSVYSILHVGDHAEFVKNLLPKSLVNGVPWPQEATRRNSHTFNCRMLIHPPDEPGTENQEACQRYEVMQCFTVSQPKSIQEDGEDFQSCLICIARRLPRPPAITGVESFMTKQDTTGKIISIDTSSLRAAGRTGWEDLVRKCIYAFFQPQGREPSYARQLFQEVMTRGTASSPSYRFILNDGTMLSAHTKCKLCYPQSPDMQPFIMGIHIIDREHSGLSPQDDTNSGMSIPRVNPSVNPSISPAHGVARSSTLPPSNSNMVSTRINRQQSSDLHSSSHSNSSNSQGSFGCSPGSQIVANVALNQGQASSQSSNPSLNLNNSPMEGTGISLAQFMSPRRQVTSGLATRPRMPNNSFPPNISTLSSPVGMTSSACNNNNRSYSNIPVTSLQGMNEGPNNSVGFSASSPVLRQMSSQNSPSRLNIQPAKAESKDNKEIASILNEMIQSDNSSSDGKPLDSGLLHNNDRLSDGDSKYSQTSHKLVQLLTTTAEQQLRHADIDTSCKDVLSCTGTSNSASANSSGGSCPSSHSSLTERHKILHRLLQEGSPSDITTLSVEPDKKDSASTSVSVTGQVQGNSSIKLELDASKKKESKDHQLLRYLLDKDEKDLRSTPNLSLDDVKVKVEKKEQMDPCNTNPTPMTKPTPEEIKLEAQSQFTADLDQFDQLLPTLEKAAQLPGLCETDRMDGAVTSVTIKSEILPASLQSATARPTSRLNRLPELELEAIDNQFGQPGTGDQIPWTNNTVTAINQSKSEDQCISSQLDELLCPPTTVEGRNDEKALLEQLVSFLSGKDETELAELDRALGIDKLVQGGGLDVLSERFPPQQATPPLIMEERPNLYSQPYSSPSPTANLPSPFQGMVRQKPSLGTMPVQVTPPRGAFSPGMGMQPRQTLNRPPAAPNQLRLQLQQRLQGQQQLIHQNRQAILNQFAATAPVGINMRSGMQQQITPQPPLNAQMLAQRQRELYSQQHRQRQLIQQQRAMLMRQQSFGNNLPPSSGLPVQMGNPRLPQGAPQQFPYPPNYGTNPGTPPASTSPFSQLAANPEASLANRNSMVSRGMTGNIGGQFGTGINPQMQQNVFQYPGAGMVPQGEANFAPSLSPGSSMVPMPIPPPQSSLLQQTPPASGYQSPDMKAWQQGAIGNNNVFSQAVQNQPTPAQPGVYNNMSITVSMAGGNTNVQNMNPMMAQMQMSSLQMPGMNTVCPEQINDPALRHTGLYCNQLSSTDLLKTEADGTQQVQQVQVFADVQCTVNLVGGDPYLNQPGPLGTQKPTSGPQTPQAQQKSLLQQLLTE
# NCOA3 inh – SRC3 coactivator transcriptional activity inhibitors, primary screen, cell-based, luminescence. HEK293 GAL4-SRC3 luciferase reporter. inhibition, % at 3.6 µM. actives 0.17% (n = 360,000);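 active means inhibition above a per-campaign cutoff, the mean of all compounds plus 3 SD, cut at about 60% in these data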;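 further: 0% = DMSO-treated cells and 100% = gossypol-treated cells at 36 µM; higher means less SRC3-driven luciferase light from the GAL4 reporter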
# SRC2 inh – inhibition of GAL4-SRC2 driven luciferase reporter, primary screen, SRC2 inhibitor project, cell-based, luminescence. Nuclear receptor coactivator 2 (Homo sapiens), Q15596. HEK293 GAL4-SRC2 luciferase reporter. inhibition, % at 9 µM. actives 0.17% (n = 370,000);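 active means inhibition above the mean inhibition of all tested compounds plus 3 SD, set per campaign, cut at about 52% in these data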;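 further: 0% = DMSO treated cells and 100% = cells given Gossypol at 36 µM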
# COUP-TFII inh – NR2F2 transcriptional activity inhibitors, primary screen, cell-based, luciferase reporter, HEK293T, luminescence; COUP transcription factor 2 (Homo sapiens), P24468; HEK293T NGFI-A luciferase reporter; inhibition, % at 8.6 µM; actives 0.7% (n = 370,000); AID 686940, 2013;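 active means inhibition above a per-plate cutoff, mean inhibition of test wells between control levels plus 3 SD, cut at about 38% in these data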;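 further: cells cotransfected with COUP-TFII expression vector driving the NGFI-A reporter; 0% = median of COUP-TF2 test wells and 100% = reporter-only cells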
# Yeast cmpd fluor – flagged as fluorescent in efflux inhibitor counter-screen. S. cerevisiae AD/pABC3, compound fluorescence, flow cytometry. AID 588517. shares compounds with Efflux pump inh. actives 4% (n = 1,700). fluorescence ratio to DMSO, % at 10 µM;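 active means fluorescence ratio to DMSO above its plate's cutoff, the plate mean ratio plus 5 SD, cut at about 210% in these data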;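 further: unstained yeast with no Nile Red so the signal is compound autofluorescence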
# CaMdr1 efflux inh – inhibitors of Candida albicans Mdr1 efflux, confirmation, flow cytometry, singleplex, Cherry Pick1 set. shares compounds with Efflux pump inh. S. cerevisiae AD/CaMDR1, Nile Red efflux. inhibition, % at 10 µM. actives 1% (n = 1,700); in the data active means inhibition above about 26%;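 further: 0% = DMSO vehicle and 100% = reference inhibitor; higher means more Nile Red retained so more efflux inhibition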
# Cdr2 pump inh – inhibitors of Candida albicans Cdr2 efflux pump, confirmation, S. cerevisiae AD/CaCDR2, flow cytometry, cherry pick 1, singleplex; shares compounds with Efflux pump inh; Nile Red retention; Nile Red retention ratio vs DMSO, % at 10 µM; actives 4% (n = 1,700); AID 588520, 2011; in the data active means Nile Red retention ratio vs DMSO above about 190%;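 further: higher ratio means more blocking of Cdr2 efflux of the dye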
# Cdr1 pump inh – inhibitors of Candida albicans Cdr1 efflux pump, confirmation, S. cerevisiae AD/CaCDR1, flow cytometry, cherry pick 1, singleplex | shares compounds with Efflux pump inh | Nile Red efflux | inhibition, % at 10 µM | actives 1% (n = 1,700);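 active means inhibition above the screen-wide mean plus twice its standard deviation, cut at about 32% in these data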
# * hit, by the source's call; / = not tested or not shown; + = active, no number.
SMILES,Efflux pump inh,LRH-1 inv ag,SRC1 inh,NCOA3 inh,SRC2 inh,COUP-TFII inh,Yeast cmpd fluor,CaMdr1 efflux inh,Cdr2 pump inh,Cdr1 pump inh
CCN(CC)C(=O)CSc1nnc(-c2ccncc2)n1N,5.9*,0,-4,7,-19,16,109,0,98,1
O=c1cc(COc2ccc(Cl)c(Cl)c2)nc2sccn12,0.9*,-6,-18,-1,-34,-25,124,0,114,0
O=C(NCC(=O)N1CCC2(CC1)NCCc1[nH]cnc12)c1ccc2ccccc2c1,0,-17,-3,1,-2,2,/,/,/,/
CCOc1ccc(CNC(=O)Cn2nc(C)c3c(C)n(-c4ccc(C)cc4)nc3c2=O)cc1,0,3,-9,-20,-14,-8,100,0,109,0
Cc1ccc(-c2c[n+](Cc3ccc(Cl)c(Cl)c3)c3n2CCC3)cc1,18*,28,23,54,18,19,79,0,87,0
O=C(NCc1ccncc1)C(F)(F)C(F)(F)C(=O)NCc1ccncc1,0,-6,0,11,-9,-3,/,/,/,/
COC(=O)[C@]12CCCCC=C1N(Cc1ccc3c(c1)OCO3)C(=O)[C@H](CC(=O)N1CCN(C(=O)C3CC3)CC1)C2,/,-9,/,/,-5,11,/,/,/,/
CCCCCCOC(=O)C[N+](C)(C)CCOC1CC2CCC1(C)C2(C)C (centres undefined),2.6*,-10,-2,-3,-23,-6,108,0,+,0
CCn1c(SCCC(=O)O)nnc1-c1cccnc1,0,-3,-9,18,2,11,/,/,/,/
O=C(NCc1ccco1)c1ccc(COc2ccccc2Cl)cc1,0,4,-25,-2,-27,-27,/,/,/,/
CCc1ccc(C2=NN(S(C)(=O)=O)C(c3cccs3)C2)cc1 (centres undefined),3.0*,-154,-106,-88,-52,-40,125,1,151,1
Cc1ccc(CCNC(=O)C(C)n2nc(C)c3c(C)n(-c4ccccc4)nc3c2=O)cc1 (centres undefined),0,5,16,-7,21,1,/,/,/,/
C[C@@]12CCC3[C@@](CCC4[C@@]3(C)CCC[C@@]4(C)C(=O)NCc3ccccc3)(CC1=O)C2 (some centres undefined),0,6,-13,2,-5,4,/,/,/,/
CC(C)(C)C(=O)c1c(N)[nH]c(C(=O)c2ccccc2)c1-c1c(F)cccc1F,/,-4,/,/,2,13,/,/,/,/
Cc1cccc(C(C)C)c1NC(=O)Cc1ccc(S(=O)(=O)N2CCOCC2)s1,0.5*,10,-18,-4,11,-16,285*,1,112,0
COc1ccc(-c2cc(C(=O)NCCN3CCOCC3)c3ccccc3n2)c(OC)c1,0,-4,3,6,9,9,86,-1,99,0
CN(C(=O)CSc1ncccn1)C1CCS(=O)(=O)C1 (centres undefined),5.3*,23,1,15,6,-9,112,0,117,0
O=C(Cc1ccccc1[N+](=O)[O-])Nc1ccc2c(c1)OCO2,1.3*,-11,-46,-15,-2,3,103,0,89,0
COc1ccccc1NC(=O)c1cc(Cl)ccc1NC(=O)c1ccco1,0,14,-7,-26,-5,-6,/,/,/,/
CC(C)(C)S(=O)(=O)c1ccsc1C(=O)O,14*,0,-3,6,-11,7,98,0,109,0
Cc1cc(C(=O)CN2C(=O)NC(Cc3c[nH]c4ccccc34)C2=O)c(C)n1C (centres undefined),0,8,7,2,-10,21,/,/,/,/
NS(=O)(=O)c1ccc(CCNC(=O)Nc2ccc(Cl)c(Cl)c2)cc1,1.4*,10,-7,11,-11,0,183,0,101,0
O=c1[nH]c(C2CCN(S(=O)(=O)c3ccc(C(F)(F)F)cc3)CC2)nc2c1nnn2Cc1cccc(F)c1,0,-11,2,1,-5,0,/,/,/,/
COC(=O)c1cc(NC(=O)Cc2ccc(OC)c(OC)c2)cc(C(=O)OC)c1,0,-3,-15,20,-30,7,/,/,/,/
CN(C)c1ccc(C(C[N+](=O)[O-])c2c(N)n(C)c(=O)n(C)c2=O)c(F)c1C#N (centres undefined),0,16,4,5,35,-2,/,/,/,/
SMILES,Efflux pump inh,LRH-1 inv ag,SRC1 inh,NCOA3 inh,SRC2 inh,COUP-TFII inh,Yeast cmpd fluor,CaMdr1 efflux inh,Cdr2 pump inh,Cdr1 pump inh
O=C(NNC(=O)C1COc2ccccc2O1)c1cccc([N+](=O)[O-])c1 (centres undefined),1.2*,6,-5,10,-21,0,107,0,97,0
O=C(Nc1nccs1)c1cc(-c2ccccc2)nc2ccccc12,11*,6,12,13,23,4,103,0,101,0
CC1=C(C)CC(C(=O)Nc2cccc([N+](=O)[O-])c2)C(C(=O)O)C1 (centres undefined),35*,3,-39,6,-25,1,98,0,91,0
CC1CCN(C2=NC(=O)/C(=C/c3cccc(O)c3)S2)CC1,0,-20,-20,-16,-36,-8,/,/,/,/
O=C(COC(=O)c1ccc(O)cc1O)NCCN1C(=O)CSC1=O,0,3,-16,15,-16,-9,100,0,97,0
O=C(NCc1nnc2c3ccccc3c(-c3ccccc3)nn12)c1ccc(Cl)cc1,0,-19,-18,19,25,-6,/,/,/,/
O=C(C[n+]1cc(-c2ccc(Cl)c(Cl)c2)n2c1CCC2)N1c2ccccc2Sc2ccccc21,4.3*,-23,6,13,-1,2,105,0,108,0
N#Cc1cccc(NC(=O)c2cc(C3CCCCN3C(=O)c3ccc4c(c3)CCO4)on2)c1 (centres undefined),/,-17,5,-12,-18,15,/,/,/,/

# Screening results: PubChem, several laboratories
